HT1080NT lethal – kills 2HG-producing HT-1080-NT fibrosarcoma cells | HT-1080-NT fibrosarcoma viability, CellTiter-Glo ATP luminescence, 48 h | Potency, µM (titrated, usually from 46.1 µM), without a hit: at the top dose activity, negative = less viability, hits mostly cytotoxic | actives 1.6% (n = 360,000) | AID 686970;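 further: NT is the 2HG producing partner of a matched IDH1 knockdown line; potency means the concentration at half of the fitted maximal effect; 0% = DMSO-treated cells and -100% = media-only wells without cells; nearly all actives have a fitted effect of over 55% in size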
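Viability of the 2HG-overproducing fibrosarcoma line after 48 hours of compound exposure at 37 degrees C was determined by luminescence with CellTiter-Glo, and concentration-effect curves were then fitted and categorized.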
TDP1 cell CPT – growth inhibition of DT40 Tdp1-/-;hTDP1 cells with camptothecin (screen for TDP1 inhibitors); Potency, µM (titrated, usually from 46.2 µM), for inactives: at the top dose activity change, negative = growth inhibition, hits mostly inhibitors; chicken DT40 Tdp1-/-;hTDP1 cells + 20 nM CPT, ATP luminescence, 48 h; AID 686979; actives 12% (n = 420,000); further: potency means the concentration at half of the fitted maximal effect; nearly all actives have a fitted effect of over 55% in size
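Chicken DT40 Tdp1-/- cells stably complemented with human TDP1 were seeded at 400 cells/well in medium containing 20 nM camptothecin, exposed to pin-transferred compounds, and grown at 37 °C for at least 48 hr. Viability was read as ATP luminescence.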
12-LOX inh – ALOX12 (human) lipoxygenase inhibition. P18054. purified 12hLO, xylenol orange hydroperoxide absorbance. Potency, µM (titrated, usually from 108 µM), for inactives: top-dose activity change, negative = inhibition, actives largely listed as inhibitors. actives 1.1% (n = 580,000). AID 1671190; further: potency means the concentration at half of the fitted maximal effect
Target sequence (P18054 whole entry, looked up): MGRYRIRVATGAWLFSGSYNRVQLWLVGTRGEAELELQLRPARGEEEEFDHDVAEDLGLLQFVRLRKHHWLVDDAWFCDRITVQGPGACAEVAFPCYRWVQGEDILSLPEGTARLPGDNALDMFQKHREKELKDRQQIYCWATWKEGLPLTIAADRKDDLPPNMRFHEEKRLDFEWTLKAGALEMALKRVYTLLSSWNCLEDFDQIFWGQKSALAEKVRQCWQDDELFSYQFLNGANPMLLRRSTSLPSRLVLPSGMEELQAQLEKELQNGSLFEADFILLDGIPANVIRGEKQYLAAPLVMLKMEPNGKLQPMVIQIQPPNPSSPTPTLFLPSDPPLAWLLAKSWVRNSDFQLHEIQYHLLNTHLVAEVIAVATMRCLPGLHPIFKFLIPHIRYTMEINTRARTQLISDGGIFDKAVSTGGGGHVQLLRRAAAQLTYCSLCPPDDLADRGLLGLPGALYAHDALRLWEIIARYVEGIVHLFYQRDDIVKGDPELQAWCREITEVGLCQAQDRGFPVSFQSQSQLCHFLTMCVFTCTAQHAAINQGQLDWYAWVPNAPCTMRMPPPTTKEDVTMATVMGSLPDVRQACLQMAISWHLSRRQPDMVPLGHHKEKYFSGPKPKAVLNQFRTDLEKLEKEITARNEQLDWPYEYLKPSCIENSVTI
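Purified human 12hLO (150 nM final) in 25 mM Hepes, 0.01% Triton X-100, pH 7.0 was preincubated 15 min at room temperature with compound. Then 40 uM arachidonic acid was added, 30 min. Hydroperoxide was read by Fe-XO absorbance ratio 573/405 nm.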
IL-1B inflam inh – inhibitors of inflammasome signaling (IL-1 beta secretion); THP-1 LPS/ATP IL-1B secretion, AlphaLISA, 16 h; stronger effect = lower value; activity change, % at 57.5 µM; actives 4.7% (n = 360,000); AID 743279; in the data active means activity change below about -50%; inconclusive means mostly about -30% to -49%
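THP-1 cells pretreated 1 hr with compounds (up to 57.5 uM final), then stimulated with LPS (250 ng/mL final) plus ATP (1.25 mM final); secreted IL-1B measured by AlphaLISA after 16 hr, decreased signal indicating inhibition.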
HT1080 IDH1KD tx – HT-1080 IDH1 knockdown cell toxicity (counter line); HT-1080 IDH1 knockdown viability, ATP luminescence, 48 h; Potency, µM (highest dose often 46.1 µM), for inactives: at the highest dose activity, negative = toxicity, usual class: cytotoxic; actives 2% (n = 360,000);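 further: potency means the concentration at half of the fitted maximal effect; 0% = DMSO wells and -100% = cell-free medium wells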
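HT-1080-IDH1KD cells (IDH1 knocked down), 750/well in RPMI with 5% FBS, treated with compound 48 h at 37 degrees C. Viability by CellTiter-Glo luminescence, normalised to DMSO and no-cell wells; concentration-response curves classed.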
TDP1 cell noCPT – qHTS for Inhibitors of human tyrosyl-DNA phosphodiesterase 1 (TDP1): qHTS in cells in absence of CPT | DT40 Tdp1-/- hTDP1 cells, no CPT, ATP luminescence, 48 h | Potency, µM (top dose mostly 46.2 µM), for the others: at the highest dose activity change, negative = growth inhibition, usual class: inhibitors | actives 15% (n = 420,000); further: potency means the concentration at half of the fitted maximal effect; nearly all actives have a fitted effect of over 55% in size
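Chicken DT40 Tdp1-/- cells complemented with human TDP1, screened without camptothecin (DMSO vehicle only), 400 cells/well. Compounds pin-transferred, cells incubated at 37 °C for at least 48 hr. Growth read as ATP-dependent luminescence (CellTiter-Glo, 30 min at RT).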
Starred values were filed as active, the others as inactive; [ ] = another dose, or the depositor's remark. Many of the other results were omitted from the sample, so hits are more common in it than they were. Unless noted, the call rests on the fitted dose curve; in most records, active means well fitted curve in the direction sought with a large enough effect; inconclusive means small, poorly fitted or top-dose-only effect, or another doubt; inactive means no such curve, though single readings can be large; an effect the other way counts as inactive or inconclusive. Unless noted, on the % scale 0 is the no-effect control and ±100 the full control effect.

Screening CC(C)CN1CCC[C@H]1c1nc(-c2ccnc(N3CCOCC3)c2)no1 returned 12-LOX inh 45%[176 µM].
For COc1ccc(C(C(=O)NC2CCCC2)N(C(=O)c2ccoc2C)c2ccc(C)c(C)c2)cc1 (centres undefined) the results were HT1080NT lethal -19%, TDP1 cell CPT inconclusive, 12-LOX inh -4%, IL-1B inflam inh inconclusive, HT1080 IDH1KD tx inconclusive and TDP1 cell noCPT 13µM*.
Screening Cc1ccc(S(=O)(=O)Nc2ccc3c(c2)CCC3)cc1 returned HT1080NT lethal -25%, TDP1 cell CPT 15µM*, 12-LOX inh -18%, IL-1B inflam inh -19, HT1080 IDH1KD tx -28% and TDP1 cell noCPT 16µM*.
`CCN(CC)c1cc(C)c2cc(NC(=O)c3ccc(OC)c(OC)c3)ccc2n1` gave TDP1 cell CPT 21µM*, 12-LOX inh -1% and TDP1 cell noCPT 23µM*.
Cc1ccc2[nH]c(C(=O)NCc3cccs3)cc2c1 was read as 12-LOX inh -1%.
For NC(c1ccccc1)c1csc(NC(=O)Nc2ccccc2Oc2ccccc2)n1 (centres undefined) the results were HT1080NT lethal inconclusive, TDP1 cell CPT inconclusive, 12-LOX inh inconclusive, IL-1B inflam inh -11, HT1080 IDH1KD tx inconclusive and TDP1 cell noCPT 15µM*.
`COc1ccc(-c2noc(CCC(=O)NC3CCCC3)n2)cc1` gave HT1080NT lethal 0%, TDP1 cell CPT -26%, 12-LOX inh 28%, IL-1B inflam inh 16, HT1080 IDH1KD tx 1% and TDP1 cell noCPT inconclusive.
`O=C(CN1c2ccccc2Sc2ccccc21)N/N=C/c1ccc(Cl)cc1` gave HT1080NT lethal -13%, TDP1 cell CPT inconclusive, 12-LOX inh 167%, IL-1B inflam inh -15, HT1080 IDH1KD tx -11% and TDP1 cell noCPT inconclusive.
Screening O=C(CCc1cc(Cl)no1)N(CCS(=O)(=O)N1CCOCC1)Cc1ccccn1 returned 12-LOX inh 7.9µM*.
Screening CC(C)(C)Nc1nc(Oc2ccc(=O)n(-c3ccccc3)n2)nc(N2CCOCC2)n1 returned HT1080NT lethal -2%, TDP1 cell CPT inconclusive, 12-LOX inh 0%, IL-1B inflam inh -11, HT1080 IDH1KD tx -6% and TDP1 cell noCPT 21µM*.
`COc1ccccc1-c1c(C)oc2cc(O)ccc2c1=O` gave 12-LOX inh 41%.
For CCCCC1Cc2[nH]c(=S)[nH]c(=O)c2C(C(C)C)O1 (centres undefined) the results were HT1080NT lethal 10%, TDP1 cell CPT inconclusive, 12-LOX inh 0%, IL-1B inflam inh 40, HT1080 IDH1KD tx -9% and TDP1 cell noCPT inconclusive.
`COc1ccc(CNC(=O)[C@H](C)NC(=O)c2cc3c(OC)ccc(OC)c3[nH]2)cc1` gave 12-LOX inh -11%.
`C[C@H](CO)N1C[C@H](C)[C@@H](CN(C)CC2CCCCC2)Oc2c(NC(=O)CCC(F)(F)F)cccc2C1=O` gave HT1080NT lethal inconclusive, TDP1 cell CPT 21µM*, 12-LOX inh -2%, IL-1B inflam inh 7, HT1080 IDH1KD tx -25% and TDP1 cell noCPT 15µM*.
For COC(=O)c1ccc(OC(=O)c2ccccc2OCc2ccc(Cl)cc2)cc1 the results were 12-LOX inh -19%.
Cc1ccc(CN(c2ccc(C(=O)N3CCc4ccccc4C3)cc2)S(C)(=O)=O)cc1 was read as HT1080NT lethal -7%, TDP1 cell CPT inconclusive, 12-LOX inh 0%, IL-1B inflam inh 4, HT1080 IDH1KD tx -27% and TDP1 cell noCPT 15µM*.
`Cc1ccn2cc(-c3ccc(C)c(NS(=O)(=O)c4ccc(Cl)cc4)c3)nc2c1` gave TDP1 cell CPT 23µM*, 12-LOX inh -8% and TDP1 cell noCPT 21µM*.
Screening COCCC(=O)N[C@@H]1CN(Cc2cccnc2)C[C@H]1CN(C)C returned 12-LOX inh 71%.

Screening results deposited in PubChem BioAssay by National Center for Advancing Translational Sciences (NCATS).
